Active and inactive are the calls of the source.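 The calls were made as follows: active = luciferase inhibitors whose fitted dose curve gives a half-maximal potency within ten times the top tested dose; inconclusive = flat curve with 30 to 70% inhibition, or a poor fit; inactive = the rest.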
Test: luciferase inhibitors in kinase-free ADP detection – biochemical, luminescence, cherry-pick, set 04, artefact control for Dyrk1A inhibitor project, dose response (AID 588432)
Conditions: ADP-Glo luminescence without kinase, luciferase artifact; series mostly up to 12 µM

outcome, inactive:
CN(Cc1ccco1)c1ncnc2ccc(-c3ccc4c(c3)OCO4)cc12
c1cc(-c2ccc3c(c2)OCO3)nc(Nc2ccc3c(c2)OCO3)n1
Clc1ccc(CNc2nccc(-c3ccc4c(c3)OCO4)n2)cc1Cl
COc1ccc(-c2nccc(NCc3ccc(C)cc3)n2)cc1
c1cncc(CNc2nccc(-c3ccc4cn[nH]c4c3)n2)c1
c1csc(CNc2ncnc3ccc(-c4ccc5c(c4)OCO5)cc23)c1
Clc1ccc(CNc2cc(-c3ccc4c(c3)OCO4)ncn2)cc1
c1cncc(CNc2ncncc2-c2ccc3c(c2)OCO3)c1
Clc1ccc(CNc2nccc(-c3ccc4c(c3)OCCO4)n2)cc1Cl
Brc1ccc(CNc2nccc(-c3ccc4c(c3)OCO4)n2)cc1Br
Cc1nc(CN(C)c2ncnc3ccc(-c4ccc5c(c4)OCO5)cc23)cs1
FC(F)(F)c1cccc(Nc2nccc(-c3ccc4c(c3)OCO4)n2)c1
Cc1nc(CNc2ncnc3ccc(-c4ccc5c(c4)OCO5)cc23)cs1
CCCNc1ncnc2ccc(-c3ccc4c(c3)OCO4)cc12
Clc1ccc(Nc2nccc(-c3ccc4c(c3)OCO4)n2)cc1
Clc1cc(Cl)cc(CNc2cc(-c3ccc4c(c3)OCO4)ncn2)c1
Cc1csc(CN(C)c2ncnc3ccc(-c4ccc5c(c4)OCO5)cc23)n1
Clc1cccc(-c2ccc3ncnc(NCc4ccc5c(c4)OCO5)c3c2)c1
Cc1nc(CNc2ncnc3ccc(-c4ccoc4)cc23)cs1
Brc1cc(Br)cc(CNc2nccc(-c3ccc4c(c3)OCO4)n2)c1
Clc1cc(Cl)cc(CNc2ncncc2-c2ccc3c(c2)OCO3)c1
CN(Cc1nccs1)c1ncnc2ccc(-c3ccc4c(c3)OCO4)cc12
CCN1/C(=C/C(C)=O)Sc2ccc(OC)cc21
COc1ccc(-c2ccnc(NCc3ccc(Cl)c(Cl)c3)n2)cc1OC
c1nc(NCC2CCCO2)c2cc(-c3ccc4c(c3)OCO4)ccc2n1 (centres undefined)
CN(C)c1ccc(-c2nccc(NCc3cccs3)n2)cc1
c1cncc(CNc2nccc(-c3ccc4[nH]ncc4c3)n2)c1
Clc1ccccc1-c1ccc2ncnc(NCc3ccc4c(c3)OCO4)c2c1
c1nc(NCC2CCCOC2)c2cc(-c3ccc4c(c3)OCO4)ccc2n1 (centres undefined)
CCOC(=O)c1ccc(-c2ccc3ncnc(NCc4ccc(C)o4)c3c2)o1
Cc1ccsc1CN(C)c1ncnc2ccc(-c3ccoc3)cc12
Cn1ccc2cc(-c3ccc4ncnc(NCc5ccc6c(c5)OCO6)c4c3)ccc21
Fc1c(-c2ccc3ncnc(NCc4cccs4)c3c2)ccc2c1OCO2
Cc1ccc(CN(C)c2ncnc3ccc(-c4ccc5c(c4)OCO5)cc23)o1

Source: PubChem BioAssay AID588432 (Broad Institute, 2011)
